# Source: PubChem (several laboratories)
# An excerpt weighted towards active compounds, which were near 2.4% of everything screened.
# NOD2-RIPK2 inh = blocks binding of human NOD2 to RIPK2; O43353; CHO BLA complementation NOD2-RIPK2, CCF4 ratio; inhibition, % at 4.98 µM; hit rate 0.38% among 360,000; in the data active means inhibition above about 21%;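 further: 0% = vehicle only and 100% = reference blocker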
# m5-HT2A agonist = agonists of mouse serotonin 5-HT2A receptor (HTR2A); P35363; CHO-K1 mHTR2A beta-arrestin complementation, luminescence; percent of 30 µM serotonin response; hit rate 0.66% among 360,000; activation, % at 7.6 µM;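 active means activation above a run cutoff, the mean activation of all tested compounds plus 3 SD, cut at about 14% in these data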;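 further: 0% = plate median of compound wells and 100% = 30 µM serotonin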
# TLR9-MyD88 block = TLR9-MyD88 interaction inhibition. AID 504734. hit rate 0.21% among 340,000. Q9NR96+Q99836. CHO BLA complementation TLR9-MyD88, CCF4 FRET ratio. inhibition, % at 4.98 µM;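 active means inhibition above the mean over all tested compounds plus 3 SD, cut at about 21% in these data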;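 further: 0% = DMSO only wells and 100% = clavulanate BLA inhibitor control wells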
# TLR4-MyD88 BLA = inhibitors of human TLR4-MyD88 binding; inhibition, % at 8.4 µM; hit rate 0.18% among 200,000; HeLa CL3-4 TLR4/MyD88 BLA complementation, FRET ratio; in the data active means inhibition above about 25%;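 further: 0% = vehicle and 100% = reference inhibitor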
# CRFR2-BP antag = blocks CRF-induced signaling of the CRF-BP/CRF-R2 complex; HEK293 CRF-R2/CRF-BP, CRF-induced calcium fluorescence; inhibition, % at 11.8 µM; hit rate 0.59% among 350,000;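 active means inhibition of the ligand-induced calcium signal above about 50% at the single tested concentration, limit read from the data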
# ABHD5 PLIN5 PPI = ABHD5-PLIN5 protein interaction inhibition. Q00G26+Q8WTS1. AID 602281. hit rate 0.78% among 360,000. inhibition, % at 4 µM. Split G. princeps luciferase complementation, luminescence, 4 h;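 active means inhibition above the mean inhibition across every tested compound plus 3 SD, cut at about 22% in these data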;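 further: 0% = DMSO only wells and the 100% control is not disclosed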
# Target sequence (Q00G26 whole entry, looked up): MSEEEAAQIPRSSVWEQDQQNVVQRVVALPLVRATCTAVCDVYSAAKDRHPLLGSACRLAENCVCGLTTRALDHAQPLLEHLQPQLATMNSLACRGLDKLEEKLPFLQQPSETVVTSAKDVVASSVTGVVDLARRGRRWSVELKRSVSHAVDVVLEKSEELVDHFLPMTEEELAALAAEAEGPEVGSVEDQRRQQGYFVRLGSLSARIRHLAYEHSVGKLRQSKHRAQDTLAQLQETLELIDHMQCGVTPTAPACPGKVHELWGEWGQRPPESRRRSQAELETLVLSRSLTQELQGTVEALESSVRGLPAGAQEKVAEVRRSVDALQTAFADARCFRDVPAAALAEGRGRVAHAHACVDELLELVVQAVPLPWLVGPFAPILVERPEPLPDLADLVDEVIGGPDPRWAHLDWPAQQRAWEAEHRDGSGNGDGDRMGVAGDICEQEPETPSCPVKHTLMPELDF
# Target sequence (Q8WTS1 whole entry, looked up): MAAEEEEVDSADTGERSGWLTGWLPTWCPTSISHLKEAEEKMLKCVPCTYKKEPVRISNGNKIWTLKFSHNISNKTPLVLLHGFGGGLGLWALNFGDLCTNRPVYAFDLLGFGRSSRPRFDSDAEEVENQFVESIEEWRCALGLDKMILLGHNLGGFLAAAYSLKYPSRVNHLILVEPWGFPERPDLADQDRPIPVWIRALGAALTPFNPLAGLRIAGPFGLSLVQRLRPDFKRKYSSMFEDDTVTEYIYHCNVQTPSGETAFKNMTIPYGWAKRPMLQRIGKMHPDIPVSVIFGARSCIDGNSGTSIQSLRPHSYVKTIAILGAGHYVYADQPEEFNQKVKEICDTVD
# MOR ag counter = counter-screen for mouse HTR2A agonists: human mu opioid receptor agonists; shares compounds with m5-HT2A agonist; U2OS OPRM1 beta-arrestin PathHunter, luminescence; DMSO 0%, DAMGO 9.3 µM 100%; activation, % at 9.3 µM; hit rate 5.3% among 2,300;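 active means mean activation above the mean of DMSO-only wells plus 3 SD, cut at about 0.5% in these data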
# m5-HT2A ag conf = confirmation of mouse HTR2A serotonin receptor agonists; shares compounds with m5-HT2A agonist; CHO-K1 PathHunter beta-arrestin recruitment, luminescence; DMSO 0%, 30 µM serotonin 100%; activation, % at 7.6 µM; hit rate 19% among 2,300; AID 624381;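 active means mean activation across triplicates above the hit threshold derived in the original primary screen, cut at about 15% in these data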
# * hit, by the source's call; x = no result shown.
SMILES,NOD2-RIPK2 inh,m5-HT2A agonist,TLR9-MyD88 block,TLR4-MyD88 BLA,CRFR2-BP antag,ABHD5 PLIN5 PPI,MOR ag counter,m5-HT2A ag conf
O=C(CN1C(=O)c2cccnc2Oc2ccc(Cl)cc21)N1CCOCC1,-3.0,14.4*,0.8,x,-1.4,-3.2,-0.4,2.3
O=S(=O)(Nc1nc2ccccc2nc1NCc1ccco1)c1ccccc1,5.7,4.1,0.7,0.5,-10.6,17.4,x,x
CCCCN(C=O)c1c(CC)nc2ccc(C(=O)N3CCN(S(=O)(=O)CC)CC3)cn12,3.6,6.5,x,x,x,2.3,x,x
Nc1ncnc(N)c1N=Nc1ccccc1,-5.4,21.1*,-10.9,x,-4.9,6.0,-0.6,-2.4
N#Cc1cccc(-c2csc(C(O)c3ccc(F)cc3)n2)c1 (stereo not given),4.3,-2.0,x,x,x,-0.2,x,x
CN1CCN(C(=S)c2cn(Cc3ccccc3)c3ccccc23)CC1,-9.1,-4.2,-10.2,-10.9,-6.9,6.4,x,x
COC(=O)c1cc(=O)nc(NN=Cc2ccc(OC)cc2)s1,12.7,16.8*,x,x,x,5.3,-0.3,-0.2
COCCNC(=O)C1(C)CCCN(C(=O)c2ccc(N(C)C)cc2)C1 (stereo not given),-7.7,3.6,x,x,x,3.2,x,x
COC(CNC(=O)C1CCCN1C(=O)OCc1ccccc1)OC (stereo not given),-0.8,7.7,1.4,-1.0,-4.2,-3.9,x,x
COC(=O)[C@]12CCCCC=C1N(CCC1=CCCCC1)C(=O)[C@H](CC(=O)N1CCCC1)C2,-11.1,-3.0,x,x,x,0.4,x,x
COc1ccc(-c2cc(C(=O)NCc3ccc(Cl)cc3)no2)cc1OC,1.6,-6.5,0.5,-1.5,-14.2,7.0,x,x
COc1cc(NC(=O)CCc2nnc3ccc(N4CCCCC4)nn23)cc(OC)c1OC,-0.4,16.2*,-10.1,x,-0.9,8.9,-0.6,-4.7
CCN(CC(=O)NCc1ccc(F)cc1)C(=O)c1cccnc1SC,-6.2,15.4*,-2.4,x,1.4,16.4,-0.7,-5.9
CCCCc1nnc(NC(=O)CSc2nc(=O)cc(N)n2-c2ccccc2)s1,0.5,16.3*,-10.5,-2.9,5.0,0.5,-0.6,-2.3
CCOC(=O)C1CCN(Cc2cnc(NC(=O)OC)s2)CC1,-15.0,15.7*,1.1,-10.4,-17.3,3.5,0.0,22.6*
CCN(CC)c1ccc2cc(C(C)=O)c(=O)oc2c1,8.8,5.2,-4.7,-4.6,-168.9,1.2,x,x
CC(C)c1c(C(=O)Nc2ccccc2)c(-c2ccccc2)c(-c2ccc(F)cc2)n1CC[C@@H](O)C[C@@H](O)CC(=O)O,-1.4,3.3,x,x,x,-2.2,x,x
CSc1ccc(N2CCN(CCCNC(=O)Nc3ccccc3F)CC2)cc1,-6.2,16.8*,-6.7,-0.1,-19.1,-1.0,-0.5,39.0*
O=c1c(C(c2ccccc2)c2c(O)nc3n(c2=O)CCCS3)c(O)nc2n1CCCS2,-1.1,7.2,-0.2,-1.2,21.8,7.2,x,x
CCc1cc(C(=O)OC)c(NC(=O)CCC(=O)O)s1,-3.8,6.0,-4.7,-10.2,12.4,-3.5,x,x
CSCCC(c1nc2ccccc2[nH]1)n1c(-c2cc(C(F)(F)F)cc(C(F)(F)F)c2)nc2ccccc21 (stereo not given),-9.7,19.3*,x,x,x,-25.6,0.8*,6.7
Cc1cc(C)c(C)c(S(=O)(=O)N2CCN(C(=O)c3ccccn3)CC2)c1C,-8.3,15.8*,-2.8,x,7.2,-0.5,1.1*,4.0
CN1CCc2cccc3c2C1Cc1ccc(O)c(O)c1-3 (stereo not given),6.4,44.5*,-6.4,x,-8.6,-5.0,0.6*,135.0*
Cc1ccc(N=c2ssnc2Cl)cc1,-0.7,3.0,-4.9,-2.6,-7.7,8.6,x,x
O=[N+]([O-])c1cccc(-c2ccc(/C=N/NC(=S)Nc3ccccc3)o2)c1,-6.5,0.7,-2.1,-4.5,13.3,3.9,x,x
SMILES,NOD2-RIPK2 inh,m5-HT2A agonist,TLR9-MyD88 block,TLR4-MyD88 BLA,CRFR2-BP antag,ABHD5 PLIN5 PPI,MOR ag counter,m5-HT2A ag conf
CCN1CCN(Cc2ccc(NC(=O)c3ccc(C)c(NC(=O)c4nccn4C)c3)cc2C(F)(F)F)CC1,-4.2,-10.6,-8.2,x,3.1,3.6,x,x
CCCCOc1ccc(N(CC(=O)NCC2CCCO2)C(=O)CCC(=O)Nc2nccs2)cc1 (stereo not given),8.3,0.0,-12.4,10.1,-39.6,-3.4,x,x
COc1cccc(N2CCN(Cc3nc(N)nc(N4CCCc5ccccc54)n3)CC2)c1,8.0,16.5*,5.9,0.7,-15.7,-2.3,-0.5,41.6*
COC(=O)[C@]12CCCCC=C1N(Cc1ccco1)C(=O)[C@H](CC(=O)N1CCCCC1)C2,-15.8,0.8,x,x,x,2.7,x,x
Cc1ccccc1C(=O)Nc1cccc(-c2cn3ccccc3n2)c1,-12.5,15.9*,x,-1.3,8.2,5.8,-0.4,-4.9
CC(=O)Nc1ncc(Sc2ccc([N+](=O)[O-])cc2)s1,0.3,20.1*,1.2,x,14.2,5.1,-0.3,-3.5
COc1ccc(CN2CCN(C(=O)c3ccco3)CC2)cc1OC,2.0,32.2*,-3.1,6.0,-2.8,-3.0,-0.5,82.4*
O=C(NC1(O)C(=O)c2ccccc2C1=O)c1ccccc1,-9.5,-0.9,1.5,-6.3,35.6,-30.1,x,x
CC1=C(C(=O)N(C(C)C)C(C)C)CC(CC(=O)NC2CCCCC2)C(=O)N1Cc1ccc(F)cc1 (stereo not given),-3.2,1.3,x,x,x,-3.2,x,x
CCCCNC(=O)C1C(c2ccc(OC)cc2)=Nc2ccccc2N1C(=O)c1cccnc1 (stereo not given),10.5,-1.8,x,x,x,5.6,x,x
COC(=O)c1cc(=O)nc(NN=C2c3ccccc3-c3ccccc32)s1,-6.3,-0.1,x,x,x,0.6,x,x
Cc1ccc(NC(=O)CN2CCN(c3ccccn3)CC2)cc1S(=O)(=O)N(C)C,-5.3,51.4*,4.5,-17.2,14.2,6.7,-0.5,117.9*
CC(=O)C1=C(C)NC(=O)NC1c1ccc(Cl)cc1 (stereo not given),-7.7,17.3*,-3.5,1.3,-2.7,-3.3,-0.6,-3.3
Cc1c(-c2cccc(NC(=O)c3cccs3)c2)nc2ncccn12,-7.1,15.4*,-4.4,0.6,2.3,9.3,-0.5,7.1
Cc1ccn(CCNC(=O)C2CCC(=O)N(CCc3ccc(Cl)cc3)C2)n1 (stereo not given),-10.9,24.0*,0.5,x,24.1,-1.2,-0.4,-3.0
CN1CCC(=C2c3ccccc3C(O)c3ccccc32)CC1 (stereo not given),3.6,-6.7,1.8,x,-0.2,4.1,x,x
